In PubChem BioAssay AID463173 (ICCB-Longwood Screening Facility, Harvard Medical School, 2010) one finds survival data, which are given here for 61 molecules.

Hit rate of the full screen: of about 52,000 compounds, about 4,300 (8.3%) were called active. No stated cut-off is given here; in the data, active means survival mostly below about 52% (no sharp cut-off); inactive means mostly above about 56%. This excerpt belongs to a sample that is enriched for actives.

For the experiment, the system named is DeltatarO mutant. Put plainly: growth inhibition of S. aureus wild type versus tarO mutant, primary screen, teichoic acid synthesis inhibitors, RN4220, OD600 (AID 463173). Conditions: OD600, 18 h, stronger effect = lower value, screened at 18.75 µg/mL (by protocol).
As to `CCCC(=O)Nc1nc2ccc(S(C)(=O)=O)cc2s1`, the survival was 93% (inactive). For the molecule `CCN(C(=O)CSc1nc2ccccc2n1CC(=O)Nc1ccc(F)cc1F)c1ccccc1`, the survival was 77% (inactive).

For `COc1ccc(-c2nc3ccccc3o2)cc1NC(=O)C(C)Oc1ccc(Cl)cc1Cl` (stereo unspecified), the survival was 38% (active). The result for `CCOc1ccc(-c2cc(C(=O)N3CCN(S(=O)(=O)c4cc(Cl)ccc4OC)CC3)[nH]n2)cc1` reads 73% (inactive). Consider `O=C(NCCCN1CCN(c2ccc(F)cc2)CC1)c1cnn(-c2ccc(F)cc2)c1-n1cccc1`, for which the survival was 70% (inactive). With `COc1ccccc1CNC(=O)c1c2c(nc3ccccc13)C(=O)N(C1CCCCC1)C2`, the survival was 99% (inactive). For `Cc1ccc(OCc2nc3ccccc3n2CC(C)C)cc1`, the survival is 1% (active). As for `CCN1C(=O)c2ccccc2Sc2ccc(NC(=O)c3ccc(C#N)cc3)cc21`, the survival is 102% (inactive). `Oc1ccc(Nc2ncnc3ccccc23)cc1`: the survival is 77% (inactive). For the molecule `Cc1ccccc1Nc1c(-c2ccsc2)nc2c(C)cccn12`, the survival is 8% (active). As for `CCOC(=O)c1c(NC(=O)COc2ccc(Cl)cc2C)sc2c1CCCCC2`, the survival was 75% (inactive). For the molecule `COc1ccc(C2Nc3ccccc3-n3c(-c4ccccc4)c4c(=O)n(C)c(=O)n(C)c4c32)cc1` (stereo unspecified), the survival was 79% (inactive). For `COc1ccc(OC)c(NC(=O)CSc2cn(CC(=O)N3CCCCCC3)c3ccccc23)c1`, the survival is 85% (inactive). Take `CCC(C(=O)Nc1ccccc1OC)n1c(C(=O)OC)cc2sc(Cl)cc21` (stereo unspecified): the survival is -6% (active). The result for `Fc1ccc(Nc2c3c(nc4nncn24)CCC3)cc1` reads 74% (inactive). For the molecule `Cc1ccc2c(C)c(C(=O)N(Cc3ccc(N(C)C)cc3)Cc3ccco3)oc2c1C`, the survival is 87% (inactive).

Turning to `CCc1ccc(Cn2c(CNS(=O)(=O)c3ccc(C)c(C)c3)nc3cccnc32)cc1`, the survival was 81% (inactive). For `Cc1cccc(N2CCN(S(=O)(=O)c3ccc4oc(=O)c5ncn(C)c5c4c3)CC2C)c1` (stereo unspecified), the survival was 77% (inactive). For the molecule `Cc1nc(C)c(CCNS(=O)(=O)c2ccc(F)cc2)s1`, the survival is 119% (inactive).

For `CC(C)(C)C1CCc2nc(NC(=O)c3ccc([N+](=O)[O-])cc3)sc2C1` (stereo unspecified), the survival was 95% (inactive). As for `COc1ccccc1NC(=O)CN1C(=O)CCSc2ccccc21`, the survival is 89% (inactive). `Cc1ccc2c(=O)cc(C(=O)Nc3nc4ccc(Cl)cc4s3)oc2c1C`: the survival was 39% (active). For the molecule `CC1=C(C(=O)Nc2ccccc2C)C(c2ccc[nH]2)n2ncnc2N1` (stereo unspecified), the survival is 102% (inactive). The result for `CC(=O)Nc1ccc2c(c1)n(C)c(=O)n2C` reads 85% (inactive); that for `CCc1ccc(NC(=O)Cn2c(=O)n(CCCCC(=O)NCCc3ccccc3)c(=O)c3ccccc32)cc1`, 84% (inactive); that for `COc1ccc(NC(=O)c2ccco2)cc1NC(=O)c1ccc(C)c(C)c1`, 49% (active).

In the case of `Cn1cc(C(=O)Nc2ccc(C#N)cc2)c2ccccc2c1=O`, the survival was 63% (inactive).

For `COCCCNC(=O)CSc1nc2ccccc2c(=O)n1Cc1ccco1`, the survival was 83% (inactive). For `COc1ccc(OC)c(NC(=O)c2c(NCc3ccc(C)o3)sc3c2CCC(C)C3)c1` (stereo unspecified), the survival is 52% (active). The result for `Cc1cccc(N2CCN(C(=O)CN3C(=O)CSc4c3c(C)nn4-c3ccccc3)CC2)c1C` reads 83% (inactive); that for `COc1ccc(S(=O)(=O)c2c(O)c3ccc(C(=O)NCc4ccc(Cl)cc4)cc3[nH]c2=O)cc1`, 89% (inactive). On to `Cc1ccccc1NC(=O)Cn1c(SCC(=O)Nc2ccc(F)cc2)nc2ccccc21`, for which the survival is 95% (inactive).

Turning to `O=C(O)CSc1nc2ccccc2c(=O)n1-c1ccccc1`, the survival is 78% (inactive). In the case of `CCCCOC(=O)c1ccc(Nc2nnc(-n3nc(C)cc3C)c3ccccc23)cc1`, the survival was 98% (inactive).

For `CC(C)(C)NS(=O)(=O)c1ccc2nc(NC(=O)c3cccnc3)sc2c1`, the survival is 86% (inactive). Take `CCOC(=O)c1cnc2cc(Cl)c(OC)cc2c1Nc1ccc(Br)cc1C`: the survival was 102% (inactive). With `COc1cccc(N2CCN(C(=O)c3cc4c(=O)n(Cc5cccnc5)ccc4nc3C)CC2)c1`, the survival is 102% (inactive).

Take `CCOC(=O)c1ccc(NC(=O)CCc2c(C)nc3c(-c4ccc(F)cc4)c(C)nn3c2C)cc1`: the survival is 61% (inactive). As for `CC(NC(=O)CCn1c(=O)c2cccn2c2ccc(F)cc21)c1ccccc1` (stereo unspecified), the survival is 59% (inactive). For `COc1ccc2[nH]c(=O)c(CN(Cc3cccs3)S(=O)(=O)c3cccc4nsnc34)cc2c1`, the survival was 113% (inactive). Take `CCC(C(=O)Nc1cc(Cl)ccc1OC)n1nc(-c2ccccc2)ccc1=O` (stereo unspecified): the survival is 24% (active). As for `CCOc1ccc(NC(=O)N(C(C)C)C2CCN(C(C)=O)CC2)cc1`, the survival was 76% (inactive). `Cc1ccc(N(CC(C)C)S(=O)(=O)c2nnc(NC(=O)C(C)C)s2)cc1`: the survival is 72% (inactive). For `O=C(Nc1ccc(F)cc1)[C@@H](c1ccccc1)N1Cc2ccccc2C1=O`, the survival is 38% (active).

As for `Cc1cccc(-c2nc(C)c(CCNC(=O)C(=O)Nc3ccc(C)c(C)c3)s2)c1`, the survival was 88% (inactive). As for `COc1ccc(-c2csc(=Nc3ccccc3)n2CCO)cc1F`, the survival was 58% (inactive).

As to `Cc1nn(C)c2c1c(C(F)(F)F)cc(=O)n2C(C)C(=O)N1CCN(c2ccccc2)CC1` (stereo unspecified), the survival was 86% (inactive). As for `Cc1ccc(C)c(N2CCN(C(c3ccccc3)c3nnc(-c4ccccc4F)o3)CC2)c1` (stereo unspecified), the survival is 61% (inactive). To `O=C(Nc1cc(-c2nc3cc(Cl)ccc3o2)ccc1Cl)c1cccs1` belongs 59% (inactive); to `COCCCNc1nc2c(-c3ccccc3)nnn2c2ccccc12`, 78% (inactive); to `O=C(CSc1nnnn1Cc1ccccc1)NCCc1ccccc1`, 89% (inactive). For `CSc1nc(-c2ccc(Cl)cc2)nn1S(=O)(=O)c1ccc(NC(C)=O)cc1`, the survival was 43% (active). `COC(=O)c1ccc(NC(=O)CC2C(=O)N(c3ccccc3)C(=O)N2Cc2ccc(F)cc2)cc1` (stereo unspecified): the survival is 55% (inactive).

As to `Cc1cccc(C)c1OCCn1c(C2CC(=O)N(Cc3ccc(F)cc3)C2)nc2ccccc21` (stereo unspecified), the survival was 4% (active).

For `COc1ccc(-c2nn[nH]n2)cc1`, the survival was 105% (inactive). Consider `CCOC(=O)c1c(-c2ccc(C)cc2)csc1NC(=O)c1cc(=O)c2ccc(C)cc2o1`, for which the survival is 109% (inactive). On to `CC1(C)CC(=O)C2=C(C1)OC(N)=C(C#N)C2c1ccc2c(c1Cl)OCO2` (stereo unspecified), for which the survival was 97% (inactive). In the case of `CC(C)COC(=O)Cc1c(O)c2ccccc2[nH]c1=O`, the survival is 39% (active). Regarding `CCOc1ccc(NS(=O)(=O)c2ccc3[nH]cc(C(=O)NCc4ccccc4)c(=O)c3c2)cc1`, the survival is 79% (inactive). With `COc1ccc(OC)c(CCNC(=O)C(C)n2c(C)c3cnn(-c4ccccc4)c(=O)c3c2C)c1` (stereo unspecified), the survival is 82% (inactive). With `CCc1cccc(C)c1NC(=O)CCn1c(=O)c2cccn2c2ccccc21`, the survival was 58% (inactive).
